IL-1B inflam inh: qHTS for Inhibitors of Inflammasome Signaling: IL-1-beta AlphaLISA Primary Screen. THP-1 LPS/ATP IL-1B secretion, AlphaLISA, 16 h; stronger effect = lower value. activity change, % at 57.5 µM. hit rate 4.7% among 360,000. AID 743279, 2014; in the data active means activity change below about -50%; inconclusive means mostly about -30% to -49%
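THP-1 cells pretreated 1 hr with compounds (up to 57.5 uM final), then stimulated with LPS (250 ng/mL final) plus ATP (1.25 mM final); secreted IL-1B measured by AlphaLISA after 16 hr, decreased signal indicating inhibition.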
TDP1 cell CPT: qHTS for Inhibitors of human tyrosyl-DNA phosphodiesterase 1 (TDP1): qHTS in cells in presence of CPT. Potency, µM (series often up to 46.2 µM), without a hit: at the top dose activity change, negative = growth inhibition, actives largely listed as inhibitors. chicken DT40 Tdp1-/-;hTDP1 cells + 20 nM CPT, ATP luminescence, 48 h. AID 686979, 2013. hit rate 12% among 420,000; further: potency means the concentration at half of the fitted maximal effect; nearly all actives have a fitted effect of over 55% in size
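Chicken DT40 Tdp1-/- cells complemented with human TDP1, 400 cells/well, exposed to compounds plus 20 nM camptothecin for at least 48 h at 37 C; viability read as ATP content by CellTiter-Glo luminescence.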
HT1080-NT tox: qHTS for induction of synthetic lethality in tumor cells producing 2HG: qHTS for the HT-1080-NT fibrosarcoma cell line | hit rate 1.6% among 360,000 | AID 686970, 2013 | Potency, µM (highest dose often 46.1 µM), for the others: at the highest dose activity, negative = less viability, actives largely listed as cytotoxic | HT-1080-NT fibrosarcoma viability, CellTiter-Glo ATP luminescence, 48 h;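 further: NT is the 2HG producing partner of a matched IDH1 knockdown line; potency means the concentration at half of the fitted maximal effect; 0% = DMSO-treated cells and -100% = media-only wells without cells; nearly all actives have a fitted effect of over 55% in size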
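Luminescent CellTiter-Glo readout after 48 hours of compound exposure at 37 degrees C defined viability of HT-1080-NT cells. Activity was normalized to DMSO wells and cell-free media wells; concentration-response curves were fitted and assigned curve classes.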
DT40 TDP1 no CPT: qHTS for Inhibitors of human tyrosyl-DNA phosphodiesterase 1 (TDP1): qHTS in cells in absence of CPT; hit rate 15% among 420,000; DT40 Tdp1-/- hTDP1 cells, no CPT, ATP luminescence, 48 h; AID 686978, 2013; Potency, µM (doses to about 46.2 µM), without a hit: at the highest dose activity change, negative = growth inhibition, hits mostly inhibitors; further: potency means the concentration at half of the fitted maximal effect; nearly all actives have a fitted effect of over 55% in size
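Readout: luminescence from CellTiter-Glo after 30 min in the dark at RT. Cells: DT40 Tdp1-/- with stable hTDP1, 400/well. Exposure: compounds alone, ≥48 hr, 37 °C.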
HT1080 IDH1KD tx: qHTS for induction of synthetic lethality in tumor cells producing 2HG: qHTS for the HT-1080-IDH1KD cell line. HT-1080 IDH1 knockdown viability, ATP luminescence, 48 h. hit rate 2% among 360,000. Potency, µM (series often up to 46.1 µM), without a hit: at the top dose activity, negative = toxicity, most hits filed as cytotoxic;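 further: potency means the concentration at half of the fitted maximal effect; 0% = DMSO wells and -100% = cell-free medium wells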
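IDH1KD HT-1080 cells, 750/well, RPMI + 5% FBS; compound pinned after 2 h settling; 48 h, 37 °C; CellTiter-Glo luminescence; % activity normalised to DMSO and no-cell wells; curves fitted, classed by r2 and efficacy.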
Starred values were filed as active, the others as inactive; u = inconclusive; x = not tested or not shown; [ ] = another dose, or the depositor's remark. Rows were chosen to be rich in hits. Some 19% of all compounds tested hit in one or more screens of this group. Unless noted, the call rests on the fitted dose curve; in most records, active means well fitted curve in the direction sought with a large enough effect; inconclusive means small, poorly fitted or top-dose-only effect, or another doubt; inactive means no such curve, though single readings can be large; an effect the other way counts as inactive or inconclusive. Unless noted, on the % scale 0 is the no-effect control and ±100 the full control effect.

SMILES | IL-1B inflam inh | TDP1 cell CPT | HT1080-NT tox | DT40 TDP1 no CPT | HT1080 IDH1KD tx
O=C(NC1CCCC1)c1ccc2c(=O)n(Cc3ccccc3)c(SCc3ccccc3F)nc2c1 | x | -25.3% | x | u | x
CCOC(=O)N(C)c1c(CC)nc2c(OCc3ccc(Cl)cc3)cccn12 | -27.1 | 20.6µM* | u | 14.6µM* | u
O=C(O)CC1(CC(=O)NCc2ccc(Cl)cc2)CCCCC1 | -3.7 | 1.4% | 7.1% | -10.0% | 0.0%
Cc1ccsc1CNC(=O)C1(C)CCN1C(C)C (stereo not drawn) | -13.8 | -22.1% | 3.9% | -21.4% | -26.9%
Cc1ccc(N(C)S(=O)(=O)c2ccc3[nH]cc(C(=O)O)c(=O)c3c2)cc1C | x | -0.7% | x | -14.6% | x
Nc1ccc(Oc2ccccc2-c2ccccc2)cc1 | -56.8* | 4.6% | -12.6% | -26.7% | -29.3%
COc1ccc([C@H]2C[C@H](O)[C@@H](n3cc(C4CC4)nn3)CN2Cc2cccs2)cc1 | 15.1 | u | 8.9% | 11.6µM* | -3.8%
Cc1ccc(O)c(-c2cc(-c3ccccc3F)[nH]n2)c1 | -10.0 | u | 23.1µM* | u | 20.6µM*
Cc1ccc(NC(=S)NNC(=O)c2ccccc2O)c(C)c1 | 10.9 | 23.1µM* | 0.5% | 13µM* | -16.2%
CC1CCCC(C)N1C(=O)COC(=O)Cc1ccc(F)cc1 (stereo not drawn) | -13.8 | u | 1.3% | -0.2% | -3.2%
O=C(NN=C1CCCC1)c1ccc([N+](=O)[O-])cc1 | 8.4 | -8.0% | 16.6% | -15.3% | 13.8%
CNc1nc(NCc2ccc(C)cc2C)c2sccc2n1 | -8.2 | 18.4µM* | u | 6.51µM* | u
O=C(NC(=S)NN1CCCCC1c1cccnc1)c1ccc(Cl)cc1Cl (stereo not drawn) | -14.9 | u | u | 25.9µM* | -10.5%
COc1ccc(S(=O)(=O)N2CCN(C)CC2c2ccccc2)cc1 (stereo not drawn) | 5.0 | -1.5% | -0.7% | 0.4% | 0.9%
FC(F)(F)c1ccccc1NC(=S)NN=C1CCCCCC1 | 41.1 | u | 13µM* | u | 18.4µM*
CCOc1ccc2c(c1)C(C)=CC(C)(C)N2S(=O)(=O)c1ccc(C)cc1 | 26.2 | u | 1.3µM* | 6.51µM* | 1.84µM*
CSc1ccc(CCNC(=O)C2CCN(c3ncnc4c3nc3n4CCCCC3)CC2)cc1 | x | -0.7% | x | -25.0% | x
Cc1cccc(N2CCN(C(=O)C3CCCN(S(=O)(=O)c4cccc5nsnc45)C3)CC2)c1C (stereo not drawn) | x | 2.6% | x | 18.4µM* | x
CCCCS(=O)(=O)Nc1ccc(N2CCOCC2)c(S(=O)(=O)N2CCOCC2)c1 | 2.4 | -1.3% | 3.3% | -4.8% | -0.3%
Cc1cc(NC(=O)CN(c2cccc(C)c2C)S(=O)(=O)c2ccccc2)ccc1Br | x | 18.4µM* | x | 16.4µM* | x
Cc1nn(-c2ccccc2)c(N)c1N=Nc1ccccc1 | -68.3* | u | u | 20.6µM* | u
CCCCC1(C)Cc2ccccc2C(=S)N1 (stereo not drawn) | -4.5 | 23.1µM* | -2.6% | u | 1.1%
Cc1ccc(C)c(N2CCN(C(=O)Nc3ccc4c(c3)N(C)C(=O)CS4)CC2)c1 | 45.9 | 20.6µM* | -22.9% | 16.4µM* | u
O=S(c1ccccc1O)S(=O)c1ccccc1O (stereo not drawn) | u | 5.8µM* | u | 5.17µM* | u
O=C(Cn1c(-c2cccs2)cc2cc(Cl)ccc21)N1CCN(c2ccccc2)CC1 | x | u | x | -28.2% | x
SMILES | IL-1B inflam inh | TDP1 cell CPT | HT1080-NT tox | DT40 TDP1 no CPT | HT1080 IDH1KD tx
COc1cccc(NC(=O)c2cccc(OC)c2OC)c1 | -7.9 | -5.5% | 19.0% | -22.2% | 8.4%
COc1ccc(C(C)(C)C)cc1S(=O)(=O)N1CCN(C)CC1 | -14.4 | -25.8% | -3.7% | u | -0.3%
Cn1cnc([N+](=O)[O-])c1Oc1ccc2ccccc2c1 | -102.8* | 8.2µM* | -17.9% | u | u
CCN(C(=O)CN1CCN(S(=O)(=O)c2cc(Cl)ccc2Cl)CC1)c1c(N)n(Cc2ccccc2)c(=O)[nH]c1=O | -3.6 | 13.2% | -3.8% | -0.4% | -1.6%
CN(C)N=Nc1nc2c(c(=O)n(C)c(=O)n2C)n1CC1CO1 (stereo not drawn) | 12.7 | 3.66µM* | u | 14.6µM* | u
COc1ccc(/C=C/c2c([N+](=O)[O-])c(=O)n(C)c(=O)n2C)cc1 | -12.5 | -0.2% | 16.1% | -2.9% | 20.4%
O=C(O)c1cccc(Nc2ccncc2[N+](=O)[O-])c1 | -6.8 | u | 18.5% | 18.4µM* | 7.9%
CC/C(=C/c1ccccc1)c1cccc2[nH]c3c(OC)cccc3c12 | 4.0 | 20.6µM* | u | u | u
CCc1noc(C)c1C(=O)N(C)CC(=O)Nc1cccc(OC)c1 | -6.8 | -9.1% | -3.4% | 3.4% | 2.1%
CCOc1ccc(N2CC(C(=O)NCCc3c[nH]c4ccc(C)cc34)CC2=O)cc1 (stereo not drawn) | -12.4 | -17.3% | -3.4% | u | -21.2%
CC1CCCCC1NC(=O)CCn1ccc2cc(S(=O)(=O)N3CCCC3)ccc21 (stereo not drawn) | -6.3 | u | -0.6% | -23.3% | -12.4%
CN(C)CC/C=C1/c2cc(F)ccc2Sc2ccc(Cl)cc21 | -51.4* | u | 23.1µM* | 18.4µM* | 16.4µM*
COc1ccc(C(C)=O)cc1CSc1nc2cc(C(=O)O)ccc2c(=O)n1Cc1ccccc1 | 0.0 | -28.5% | -4.6% | u | -3.7%
O=c1c2ccccc2nc2c3ccccc3cnn12 | 0.0 | u | 12.9% | u | 4.9%
O=c1c2ccccc2sc2ccc(NCCCN3CCOCC3)cc12 | 0.0 | u | -12.7% | 23.1µM* | -13.6%
CCOc1ccc(CCNC(=O)Cn2c(-c3cccs3)cc3cc(F)ccc32)cc1OCC | x | 11.6µM* | x | 13µM* | x
CCOc1cccc(C2c3[nH]c4ccccc4c3CCN2C(=O)c2ccccc2F)c1 (stereo not drawn) | x | u | x | 16.4µM* | x
O=C(Nc1ccccn1)c1cc2ccccc2o1 | -96.5* | 10.3µM* | u | u | u
COc1ccc(C(C)NC(=O)c2ccncc2)cc1OC (stereo not drawn) | 28.9 | 1.7% | 1.6% | 7.4% | 2.6%
O=C(NC(c1ccc(Cl)cc1)c1cccnc1)C1CCN(CCOc2ccc(Cl)cc2Cl)CC1 (stereo not drawn) | 0.0 | u | 18.4µM* | u | 18.4µM*
CCOc1cc(N(CC)CC)ccc1/C=C(/C#N)c1nc2ccccc2[nH]1 | u | 16.4µM* | -24.9% | 10.3µM* | u
COc1cc(Cl)c(C)cc1NCC(=O)Nc1cccc(S(=O)(=O)N2CCCC2)c1 | 4.1 | u | 1.9% | u | -10.9%
O=C1C2CCCCN2C(=O)N1CCCCN1CCN(c2ccc([N+](=O)[O-])cc2)CC1 (stereo not drawn) | -5.0 | u | -12.3% | 14.6µM* | -0.8%

Bioassay records as filed in PubChem BioAssay.
